Here are results for 8 molecules from PubChem BioAssay.

Experiment [1] is described as follows: compound effects on lung adenocarcinoma cell viability – A549, calcein-AM fluorescence, 48 h, basal, profiling panel (AID 1162). Also: test concentration not given here. Particulars: higher = more signal.
The nature of experiment [2]: compound effects on differentiated 3T3-L1 adipocyte viability – cell-based, 3T3-L1 adipocytes, calcein-AM fluorescence, 48 h, basal, profiling panel (AID 1163). Also: test concentration not given here. The note with it: 3T3-L1 adipocytes viability, higher = more signal.
Experiment [3] in a line: compound effects on hepatocellular carcinoma cell viability – HepG2, calcein-AM fluorescence, 48 h, basal, profiling panel (AID 1164). Also: test concentration not given here. Particulars: higher = more signal.
The nature of experiment [4]: compound effects on multiple myeloma cell viability – MM1S, calcein-AM fluorescence, 48 h, basal, profiling panel (AID 1165).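 Also: viability of MM1S multiple myeloma cells under basal unstimulated conditions; test concentration not given here.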 The note with it: higher = more signal.
Experiment [5] in a line: calcein-AM signal in unstimulated myeloma cells – cell-based, calcein-AM fluorescence, 48 h, PK04 Diversity Set, profiling panel (AID 1166).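 Also: cells grown under basal conditions without added stimulus; test concentration not given here.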 The note with it: RPMI8226 myeloma viability, higher = more signal.
Experiment [6] can be described thus: JC-1 mitochondrial signal, unstimulated HepG2 cells – cell-based, JC-1 fluorescence, 24 h, 100 nL compound, profiling panel (AID 1167). Also: test concentration not given here. The note with it: HepG2 mitochondrial potential, higher = more signal.
A short description of experiment [7]: JC-1 mitochondrial signal, unstimulated adipocytes – cell-based, JC-1 fluorescence, 3T3-L1 adipocytes, 24 h, 100 nL compound, profiling panel (AID 1168). Also: test concentration not given here. The note with it: JC-1 mitochondrial fluorescence, higher = more signal, called active from +8 up or from −8 down.
Experiment [8] is described as follows: JC-1 mitochondrial signal, unstimulated myeloma cells – cell-based, JC-1 fluorescence, RPMI8226, 24 h, 100 nL compound, profiling panel (AID 1169). Also: test concentration not given here. Particulars: JC-1 mitochondrial potential fluorescence, higher = more signal.
Experiment [9] in a line: JC-1 mitochondrial signal, unstimulated MM1S myeloma – cell-based, JC-1 fluorescence, 24 h, 100 nL compound, profiling panel (AID 1170). Also: test concentration not given here. The note with it: MM1S mitochondrial potential, higher = more signal.
The nature of experiment [10]: resazurin metabolic signal in A549 cells – cell-based, resazurin fluorescence, 24 h, PK04 Diversity Set, profiling panel (AID 1171). Also: test concentration not given here. The note with it: A549 viability, higher = more signal, called active from +8 up or from −8 down. (Resazurin is reduced to fluorescent resorufin, in cell work by metabolically active cells.)
A short description of experiment [11]: resazurin metabolic signal in HepG2 cells – cell-based, resazurin fluorescence, 24 h, PK04 Diversity Set, profiling panel (AID 1172). Also: test concentration not given here. The note with it: HepG2 viability, higher = more signal.
A short description of experiment [12]: budding yeast growth changes without added modifier – OD600, strain BY4716, 24 h, basal condition, primary screen (AID 1173). The note with it: S. cerevisiae BY4716 growth, OD600, 24 h; higher = more signal, called active from +8 up or from −8 down.
The nature of experiment [13]: viability profiling in MM1S myeloma cells – cell-based, resazurin fluorescence, basal, 24 h, PK04 Diversity Set, profiling panel (AID 1174). Also: test concentration not given here. Particulars: higher = more signal, called active from +8 up or from −8 down.
Experiment [14] deals with Dihydroorotate dehydrogenase (quinone), mitochondrial (Plasmodium falciparum (isolate 3D7)) (UniProt Q08210). As to the kind of experiment: inhibition of P. falciparum DHODH – biochemical, C-terminal His tag, absorbance 600 nm, primary screen (AID 1175).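 Also: recombinant parasite enzyme with a five histidine tag at its C terminus; test concentration not given here.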 The note with it: PfDHODH enzyme, DCIP absorbance 600 nm; higher = more signal, called active from +8 up or from −8 down.

Experiment [15] is described as follows: inhibition of PAO1 biofilm formation – strain PAO1, LB-PBS medium, absorbance 600 nm, primary screen (AID 1176). Also: test concentration not given here. Particulars: P. aeruginosa PAO1 growth/biofilm, A600, 12 h; higher = more signal.
Experiment [16] in a line: growth modulation of vineyard yeast isolate – strain RM11-1a, OD600, basal, 24 h, primary screen (AID 1177).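 Also: cultures grown under basal conditions with no added stressor; test concentration not given here.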 Particulars: S. cerevisiae RM11-1a growth, OD600, 24 h; higher = more signal, called active from +8 up or from −8 down.
The nature of experiment [17]: growth of efflux-deficient E. coli DRC39 – strain DRC39, OD650, 24 h, E. coli filamentation inducers, primary screen (AID 1178).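 Also: growth measured as culture turbidity by optical density at 650 nm; test concentration not given here.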 Particulars: E. coli DRC39 acrAB, higher = more signal, called active from +8 up or from −8 down.
The nature of experiment [18]: growth of efflux-deficient E. coli DRC39 – strain DRC39, OD650, 48 h, E. coli filamentation inducers, primary screen (AID 1179).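 Also: screen aims at cell division blockers that make cells filament.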 The note with it: E. coli DRC39 delta-acrAB growth, higher = more signal, called active from +8 up or from −8 down.
Experiment [19] in a line: viability profiling in RPMI8226 myeloma cells – cell-based, resazurin fluorescence, basal, 24 h, PK04 Diversity Set, profiling panel (AID 1180).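 Also: RPMI8826 multiple myeloma cell line at 5000 cells per well; test concentration not given here.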 Particulars: higher = more signal.
The target in experiment [20] is E3 ubiquitin-protein ligase XIAP (Homo sapiens) (UniProt P98170). As to the kind of experiment: small molecules binding XIAP protein – biophysical, small-molecule microarray, fluorescence 635 nm, primary screen (AID 1181).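 Also: score merges 667 nm emission and signal to noise over triplicate slides.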 Particulars: higher = more signal.

Activity calls are given as the source filed them. Unless noted, no rule for the calls is given here.

Chain of Dihydroorotate dehydrogenase (quinone), mitochondrial (Plasmodium falciparum (isolate 3D7)) (Q08210 whole entry, looked up): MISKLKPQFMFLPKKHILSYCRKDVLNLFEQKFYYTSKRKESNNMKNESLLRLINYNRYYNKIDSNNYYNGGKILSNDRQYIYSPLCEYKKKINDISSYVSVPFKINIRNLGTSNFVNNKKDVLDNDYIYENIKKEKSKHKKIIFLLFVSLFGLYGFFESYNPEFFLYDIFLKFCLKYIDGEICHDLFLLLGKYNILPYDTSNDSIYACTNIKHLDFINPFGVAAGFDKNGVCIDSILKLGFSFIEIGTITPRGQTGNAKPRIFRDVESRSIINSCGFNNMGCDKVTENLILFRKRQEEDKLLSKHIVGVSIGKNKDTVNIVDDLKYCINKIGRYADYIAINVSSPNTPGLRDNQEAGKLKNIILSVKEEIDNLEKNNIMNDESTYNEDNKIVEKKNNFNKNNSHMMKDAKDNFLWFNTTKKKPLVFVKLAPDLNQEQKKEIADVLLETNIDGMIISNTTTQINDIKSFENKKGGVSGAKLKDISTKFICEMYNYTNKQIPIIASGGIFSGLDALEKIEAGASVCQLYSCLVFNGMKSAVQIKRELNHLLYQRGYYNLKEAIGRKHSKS
Chain of E3 ubiquitin-protein ligase XIAP (Homo sapiens) (P98170 whole entry, looked up): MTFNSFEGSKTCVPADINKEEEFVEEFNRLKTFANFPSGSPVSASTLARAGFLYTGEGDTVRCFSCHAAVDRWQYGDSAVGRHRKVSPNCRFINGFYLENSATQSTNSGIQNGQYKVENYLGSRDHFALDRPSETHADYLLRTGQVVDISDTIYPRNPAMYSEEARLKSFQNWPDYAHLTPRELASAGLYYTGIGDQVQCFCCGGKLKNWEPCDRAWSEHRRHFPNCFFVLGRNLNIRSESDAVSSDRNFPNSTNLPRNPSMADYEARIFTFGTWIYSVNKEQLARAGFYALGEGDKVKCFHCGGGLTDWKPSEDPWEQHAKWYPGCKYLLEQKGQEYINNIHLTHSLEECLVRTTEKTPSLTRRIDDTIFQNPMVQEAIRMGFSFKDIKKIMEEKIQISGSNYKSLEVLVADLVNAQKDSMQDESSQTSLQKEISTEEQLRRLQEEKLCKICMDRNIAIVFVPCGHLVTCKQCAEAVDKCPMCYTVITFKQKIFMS

Regarding `CCOC(=O)C[C@H]1[C@H](OC(=O)Cc2ccc3c(c2)OCO3)[C@@H](NC(=O)C2CCCCC2)c2cc(OCCCO)ccc2N1C(=O)Cc1ccc(OC)cc1`, the z-score in [1] is 0.746; in experiment [2] it was 0.433; in experiment [3], 1.08; in experiment [4] it was 0.747; in [5], 0.664; in experiment [6], 2.39. Further, the z-score in experiment [7] is 0.0143 (inactive); in experiment [8] it was -0.0561; in experiment [9], -0.784; in experiment [10], -0.247 (inactive); in experiment [11], -0.778; in [12] it was -0.815 (inactive). Also, the z-score was 0.184 (inactive) in [13]; 0.183 (inactive) in experiment [15]; -1.53 (inactive) in [16]; 0.015 (inactive) in [17]; 0.424 (inactive) in [18]; 0.283 in [19]. Also, the results for the composite z-score in experiment [14] and in experiment [20] were -0.974 (inactive) and 0.0413, respectively.

Take `O=C1OCCC/C=C\[C@H]2OC34C=CCN(Cn5nnc6ccccc65)C(=O)[C@H]3N(CCCCCO)C(=O)[C@@H]4C12` (stereo not given in full): the z-score was -0.452 in [1]; 1.05 in experiment [2]; -1.02 in experiment [3]; -0.496 in experiment [4]; 0.424 in experiment [5]; 0.19 in experiment [6]. The z-score is 0.0884 (inactive) in [7]; -0.212 in [8]; 0.37 in experiment [9]; 0.0684 (inactive) in [10]; 0.502 in experiment [11]; -0.419 (inactive) in [12]. In addition, the z-score in [13] was 0.812 (inactive); in experiment [15] it was 0.193 (inactive); in [16], -0.564 (inactive); in experiment [17], 0.376 (inactive); in experiment [18], -0.0083 (inactive); in experiment [19], 0.692. Further, the composite z-score is -1.01 (inactive) in experiment [14] and 0.178 in [20].

With `CCOC(=O)C[C@H]1[C@H](OC(=O)c2ccc(-c3ccccc3)cc2)[C@@H](NC(=O)c2ccc(-c3ccccc3)cc2)c2cc(OCCCO)ccc2N1C(=O)Cc1ccc(OC)cc1`, the z-score in experiment [1] is -0.457; in [2], 0.485; in experiment [3] it was -0.0494; in experiment [4], -0.781; in experiment [5] it was 0.0196; in experiment [6] it was 1.15. In addition, the z-score in experiment [7] was 0.458 (inactive); in experiment [8] it was -0.00497; in experiment [9], 0.413; in experiment [10], 0.0992 (inactive); in [11], -0.0995; in experiment [12], 0.353 (inactive). In addition, the z-score is -0.26 (inactive) in [13]; 0.432 (inactive) in experiment [15]; 0.0873 (inactive) in [16]; 0.39 (inactive) in experiment [17]; 0.372 (inactive) in experiment [18]; -0.361 in experiment [19]. The values for the composite z-score in experiment [14] and in [20] were -0.432 (inactive) and -0.123, respectively.

Take `COCCOC(=O)N1C(=O)[C@@]2(c3ccccc31)[C@H](C(=O)NC[C@H](O)c1ccccc1)[C@H]1C(=O)O[C@H](c3ccccc3)[C@H](c3ccccc3)N1[C@@H]2c1ccc(OCCO)cc1`: the z-score in experiment [1] was -0.656; in experiment [2] it was 1.13; in experiment [3] it was -0.655; in experiment [4] it was -0.233; in [5], -0.773; in experiment [6], 0.546. Also, the z-score in experiment [7] was 0.843 (inactive); in experiment [8], -0.598; in experiment [9] it was -0.295; in experiment [10] it was 0.377 (inactive); in experiment [11], 1.09; in [12], 1.42 (inactive). Further, the z-score in [13] was -1.04 (inactive); in [15] it was 2.36 (inactive); in experiment [16], 1.61 (inactive); in experiment [17] it was 0.649 (inactive); in [18] it was -0.559 (inactive); in experiment [19], -0.744. For the same molecule, the values for the composite z-score in experiment [14] and in experiment [20] were -0.0923 (inactive) and -0.156, respectively.

For the molecule `Cc1ccc(S[C@]2(C(=O)O)CC(=O)N(C3Cc4ccccc4C3)[C@@H]2c2ccc(CO)cc2I)cc1`, the z-score in [1] is 0.214; in [2] it was 0.278; in [3], -0.671; in [4], -2.95; in experiment [5], -2.88; in experiment [6] it was 0.0324. Moreover, the z-score in experiment [7] is -0.939 (inactive); in experiment [8], -0.137; in experiment [9], -0.717; in experiment [10] it was 0.477 (inactive); in experiment [11] it was 0.186; in [12], -1.99 (inactive). Also, the z-score in experiment [13] was -1.95 (inactive); in experiment [15] it was -0.109 (inactive); in experiment [16], -0.219 (inactive); in experiment [17] it was 0.602 (inactive); in [18], 0.447 (inactive); in experiment [19], -1.78. Besides, the composite z-score in experiment [14] was 0.0058 (inactive); in experiment [20], -0.0726.

For the molecule `CC(=O)C1=CCC(c2ccccc2)N(S(=O)(=O)c2ccc(C)cc2)C1` (stereo not given), the z-score was -0.346 in [1]; 0.0159 in experiment [2]; -0.727 in [3]; -0.0171 in experiment [4]; -1.08 in experiment [5]; -0.602 in experiment [6]. The z-score is -1.35 (inactive) in experiment [7]; 0.697 in experiment [8]; 0.329 in experiment [9]; 0.183 (inactive) in experiment [10]; -0.0399 in experiment [11]; 0.832 (inactive) in [12]. Moreover, the z-score was -0.551 (inactive) in experiment [13]; 0.533 (inactive) in [15]; 0.227 (inactive) in experiment [16]; 0.422 (inactive) in [17]; 0.0116 (inactive) in experiment [18]; -0.809 in [19]. Further, the composite z-score in experiment [14] was 0.746 (inactive); in [20] it was -0.0773.

Turning to `COc1ccc(CCNC(=O)[C@@H]2c3ccccc3C(=O)N(Cc3ccc(OC(F)(F)F)cc3)[C@H]2c2ccc(CO)cc2)cc1`, the z-score was 0.843 in experiment [1]; 0.614 in experiment [2]; -1.01 in experiment [3]; -2.39 in [4]; -1.99 in [5]; 1.14 in experiment [6]. The z-score in [7] was -0.0731 (inactive); in experiment [8], 0.118; in [9], -0.23; in experiment [10], 0.619 (inactive); in [11], 0.697; in [12], -0.484 (inactive). Also, the z-score in experiment [13] was -0.0601 (inactive); in experiment [15], 1.52 (inactive); in experiment [16] it was -0.419 (inactive); in experiment [17] it was -0.344 (inactive); in experiment [18], -1.06 (inactive); in experiment [19], 0.53. Besides, the composite z-score was 0.274 (inactive) in experiment [14] and -0.228 in [20].

Consider `CC(C)(C)N1CC=CC23O[C@@H]4C=CCOC(=O)[C@@H]4[C@H]2C(=O)N(CCCCCO)[C@@H]3C1=O` (stereo not given in full), for which the z-score in experiment [1] was -0.52; in experiment [2], 0.468; in [3] it was -0.542; in experiment [4] it was -0.341; in experiment [5] it was 0.606; in experiment [6] it was -0.667. The z-score in [7] is -0.173 (inactive); in experiment [8], 0.828; in experiment [9] it was 0.388; in [10], -1.08 (inactive); in experiment [11], -0.308; in experiment [12] it was 0.285 (inactive). Besides, the z-score is -0.728 (inactive) in experiment [13]; 0.0962 (inactive) in experiment [15]; -0.0325 (inactive) in experiment [16]; -1.09 (inactive) in experiment [17]; -1.2 (inactive) in experiment [18]; -0.867 in experiment [19]. The composite z-score is -0.0531 (inactive) in experiment [14] and 0.333 in [20].
